Source: PubChem (Bradner/Qi Labs at DFCI)
Shown is part of a subset that was picked to be rich in hits.
CBX7 inh: inhibitors of human CBX7 binding to H3K27me3 peptide. AID 1224903. normalised signal (fraction of DMSO) (no concentration beside the values). AlphaScreen His6-CBX7 / biotin-H3K27me3 peptide binding; hits give low values. O95931. 66,000 compounds, 1.1% hits; in the data active = normalised signal below about 0.5
Target sequence (O95931 whole entry, looked up): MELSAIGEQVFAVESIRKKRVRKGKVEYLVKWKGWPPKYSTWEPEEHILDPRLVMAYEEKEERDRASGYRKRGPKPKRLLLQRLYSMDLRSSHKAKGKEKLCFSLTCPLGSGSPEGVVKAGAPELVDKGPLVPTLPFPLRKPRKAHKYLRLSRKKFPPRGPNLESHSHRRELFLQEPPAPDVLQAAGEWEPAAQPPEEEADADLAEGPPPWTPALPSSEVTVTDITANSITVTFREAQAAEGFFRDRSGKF
Large screens that a line does not name were inactive.

Cc1ccccc1-n1nnnc1C1(NCCc2c(C)[nH]c3ccccc23)CCCCC1	CBX7 inh 0.49
COc1ccc(CCNCc2cc(OC)c3c(c2)OCO3)cc1	none
Cc1ccc(-n2nnnc2C2(NCCc3c(C)[nH]c4c(Cl)c(Cl)ccc34)CCCCC2)cc1	none
O=C1CN=C(c2ccc(F)cc2)c2oc3ccccc3c2N1	none
COc1ccc(OC)c(C2=NCC(=O)Nc3c2oc2ccccc32)c1	none
COc1ccc(-n2c(/C=C/c3ccc(O)c(OC)c3)nc3ccccc3c2=O)cc1	none
O=C1CSC(c2ccc(Cl)cc2)c2c(-c3ccccc3)nn(-c3ccccc3)c2N1 (stereo not given)	none
COc1ccc2[nH]c(C)c(CCNCc3cccnc3)c2c1	none
COC(=O)c1[nH]cnc1C(=O)Nc1ccc(Br)cc1C(=O)c1ccccc1	none
O=c1c2ccccc2nc(/C=C\c2cccc(C(F)(F)F)c2)n1-c1ccc(F)cc1	none
COc1ccc(CCNCc2cccnc2)cc1OC	none
CN(C)c1ccc(C2SCC(=O)Nc3c2c(-c2ccccc2)nn3-c2ccccc2)cc1 (stereo not given)	CBX7 inh 0.42
COc1ccc2[nH]c(C)c(CCNCc3ccc(F)cc3F)c2c1	none
COCCCn1c(-c2ccc(OC)cc2)cc(C(=O)NC2CCCCC2)c1C	none
O=C(Nc1cccc(Cl)c1)N1C[C@H]2C[C@@H](C1)c1cccc(=O)n1C2	none
COc1ccc(C2SCC(=O)Nc3c2c(C)nn3-c2ccccc2)cc1 (stereo not given)	none
COc1ccc(-n2nnnc2C2(NCCc3c(C)[nH]c4c(Cl)ccc(Cl)c34)CCCCC2)cc1	none
COc1ccc2[nH]c(C)c(CCNCc3nc[nH]c3C)c2c1	CBX7 inh 0.0075
COc1ccc(CCNCc2ccccn2)cc1OC	CBX7 inh 0.27
Cc1nc2ccccc2c(=O)n1-c1cccc(O)c1	none
